From the supplement of paper PMC10849652
Of roughly 8,800 targets only a part is listed; those with a hit were picked by preference. About 0.5% of all pairs of compound and target were hits.

Assays:
Assay in all cases: log2 fold change, soluble protein after heating vs DMSO (PISA); higher = thermal stabilisation; K562 lysate, 10 uM; active = over 0.2 and 3.5 SD of the protein, either way, in both replicates (recomputed)
nilotinib = compound: Cc1cn(-c2cc(NC(=O)c3ccc(C)c(Nc4nccc(-c5cccnc5)n4)c3)cc(C(F)(F)F)c2)cn1 [nilotinib]
Summary of the method: (§1)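 Pellets of K562 cells were dounce-homogenised in PBS pH 7.4 with 1 mM MgCl2, and the crude extract was held at 1 mg/mL protein for a 30 min treatment with 10 μM compound. Aliquots were heated for 3 min over 48°C-58°C and pooled before NP-40 was added to 0.5% at 4°C. The supernatant from 21,000xg for 90 min was quantified by TMTpro 16plex LC-MS/MS with channel sums equalised. Values are reported from duplicates as log-two fold change in thermal stability relative to solvent controls.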

[1] = compound: Cc1nc(Nc2n[nH]c3c2CN(C(=O)N[C@H](CN(C)C)c2ccccc2)C3(C)C)c2sccc2n1
Summary of the method: as §1

dasatinib = compound: Cc1nc(Nc2ncc(C(=O)Nc3c(C)cccc3Cl)s2)cc(N2CCN(CCO)CC2)n1 [dasatinib]
Summary of the method: as §1

[2] = compound: Cc1ncc(-c2ccnc(Nc3ccc(S(C)(=O)=O)cc3)n2)n1C(C)C
Summary of the method: as §1

[3] = compound: Cn1cc(-c2ccc3c(c2)CCN3C(=O)Cc2cccc(C(F)(F)F)c2)c2c(N)ncnc21
Summary of the method: as §1

quisinostat = compound: Cn1cc(CNCC2CCN(c3ncc(C(=O)NO)cn3)CC2)c2ccccc21 [quisinostat]
Summary of the method: as §1

tipifarnib = compound: Cn1cncc1[C@@](N)(c1ccc(Cl)cc1)c1ccc2c(c1)c(-c1cccc(Cl)c1)cc(=O)n2C [tipifarnib]
Summary of the method: as §1

[4] = compound: NC(=O)Nc1cc(-c2cccc(F)c2)sc1C(=O)N[C@H]1CCCNC1
Summary of the method: as §1

[5] = compound: NC(=O)c1cnc(N[C@@H]2CCCC[C@@H]2N)nc1Nc1cccc(-n2nccn2)c1
Summary of the method: as §1

[6] = compound: NC1(c2ccc(-c3nc4ccn5c(=O)[nH]nc5c4cc3-c3ccccc3)cc2)CCC1
Summary of the method: as §1

[7] = compound: NCC(=O)Nc1ccc(-n2nc(C(F)(F)F)cc2-c2ccc3c(ccc4ccccc43)c2)cc1
Summary of the method: as §1

vorinostat = compound: O=C(CCCCCCC(=O)Nc1ccccc1)NO [vorinostat]
Summary of the method: as §1

silmitasertib = compound: O=C(O)c1ccc2c(c1)nc(Nc1cccc(Cl)c1)c1ccncc12 [silmitasertib]
Summary of the method: as §1

[8] = compound: O=C1NC(=O)C(c2cnc3ccccn23)=C1c1cn2c3c(cc(F)cc13)CN(C(=O)N1CCCCC1)CC2
Summary of the method: as §1

entospletinib = compound: c1cn2cc(-c3ccc4cn[nH]c4c3)nc(Nc3ccc(N4CCOCC4)cc3)c2n1 [entospletinib]
Summary of the method: as §1

Measured: log2 fold change

TUBB4B (UniProt P68371)
active: vorinostat -0.712
inactive: nilotinib 0.049 | [1] -0.05 | dasatinib -0.025 | [2] -0.034 | [3] -0.005 | quisinostat 0.033 | tipifarnib -0.001 | [4] 0.006 | [5] -0.019 | [6] 0.009 | [7] 0.014 | silmitasertib 0.024 | [8] -0.001 | entospletinib 0.005

TPM3 (UniProt P06753)
inactive: nilotinib 0.014 | [1] -0.033 | dasatinib 0.023 | [2] 0.028 | [3] -0.012 | quisinostat 0.046 | tipifarnib 0.033 | [4] -0.042 | [5] -0.02 | [6] 0.034 | [7] 0.004 | vorinostat 0.112 | silmitasertib 0.012 | [8] -0.004 | entospletinib 0.008

TUBB6 (UniProt Q9BUF5)
inactive: nilotinib -0.002 | [1] -0.023 | dasatinib -0.031 | [2] 0.006 | [3] -0.006 | quisinostat -0.028 | tipifarnib 0.021 | [4] 0.022 | [5] -0.001 | [6] 0.004 | [7] 0.013 | silmitasertib 0.04 | [8] 0.013 | entospletinib 0.004
active: vorinostat -0.558

TRAPPC6A isoform 2 (UniProt O75865)
inactive: nilotinib 0.015 | [1] -0.09 | dasatinib -0.026 | [2] 0.02 | [3] -0.058 | quisinostat 0.006 | tipifarnib 0.048 | [4] -0.048 | [5] -0.008 | [6] 0.076 | [7] -0.048 | vorinostat -0.038 | silmitasertib 0.013 | [8] -0.002 | entospletinib -0.157

TNPO3 (UniProt Q9Y5L0)
UniProt Q9Y5L0, sequence (Q9Y5L0 whole entry, looked up): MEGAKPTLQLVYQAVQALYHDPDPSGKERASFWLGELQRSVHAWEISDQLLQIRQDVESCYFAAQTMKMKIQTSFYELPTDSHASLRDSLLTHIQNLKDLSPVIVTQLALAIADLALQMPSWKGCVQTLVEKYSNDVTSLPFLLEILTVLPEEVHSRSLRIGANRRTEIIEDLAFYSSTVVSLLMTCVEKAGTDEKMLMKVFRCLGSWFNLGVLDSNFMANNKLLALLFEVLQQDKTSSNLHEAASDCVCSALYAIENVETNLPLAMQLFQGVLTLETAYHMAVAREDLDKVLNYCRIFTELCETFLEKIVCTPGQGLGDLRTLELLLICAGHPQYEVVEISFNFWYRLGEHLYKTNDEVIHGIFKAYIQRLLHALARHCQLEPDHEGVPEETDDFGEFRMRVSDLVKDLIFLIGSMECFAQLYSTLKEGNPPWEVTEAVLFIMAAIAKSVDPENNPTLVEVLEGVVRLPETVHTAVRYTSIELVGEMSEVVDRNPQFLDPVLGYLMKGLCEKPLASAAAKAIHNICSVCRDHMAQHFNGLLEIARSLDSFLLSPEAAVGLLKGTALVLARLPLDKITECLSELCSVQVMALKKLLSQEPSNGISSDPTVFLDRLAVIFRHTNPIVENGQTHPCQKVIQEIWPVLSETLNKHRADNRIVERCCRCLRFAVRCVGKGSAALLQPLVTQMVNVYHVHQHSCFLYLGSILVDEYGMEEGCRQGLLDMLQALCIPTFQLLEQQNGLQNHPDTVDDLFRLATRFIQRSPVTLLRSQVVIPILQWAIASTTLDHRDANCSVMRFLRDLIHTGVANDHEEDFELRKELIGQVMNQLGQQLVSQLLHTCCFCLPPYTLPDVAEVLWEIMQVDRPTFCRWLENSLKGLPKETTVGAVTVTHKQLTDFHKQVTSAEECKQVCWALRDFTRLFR
active: vorinostat -0.317
inactive: nilotinib -0.016 | [1] 0.017 | dasatinib 0 | [2] 0.003 | [3] 0.009 | quisinostat -0.001 | tipifarnib 0.001 | [4] -0.002 | [5] -0.016 | [6] -0.01 | [7] 0.017 | silmitasertib 0.015 | [8] 0.009 | entospletinib 0.022

TRMT12 (UniProt Q53H54)
inactive: nilotinib -0.02 | [1] -0.005 | dasatinib -0.032 | [2] 0.062 | [3] -0.017 | quisinostat -0.074 | tipifarnib -0.007 | [4] 0.117 | [5] -0.009 | [6] 0.004 | [7] 0.045 | silmitasertib -0.039 | [8] -0.043 | entospletinib -0.125
active: vorinostat -0.35

TELO2 (UniProt Q9Y4R8)
inactive: nilotinib -0.012 | [1] -0.014 | dasatinib -0.082 | [2] -0.021 | [3] 0.035 | quisinostat -0.057 | tipifarnib -0.013 | [4] 0.058 | [5] 0.003 | [6] -0.03 | [7] 0.003 | silmitasertib 0.117 | [8] 0.011 | entospletinib 0.011
active: vorinostat -0.361

UBR3 isoform 4 (UniProt Q6ZT12)
UniProt Q6ZT12, sequence (Q6ZT12 whole entry, looked up): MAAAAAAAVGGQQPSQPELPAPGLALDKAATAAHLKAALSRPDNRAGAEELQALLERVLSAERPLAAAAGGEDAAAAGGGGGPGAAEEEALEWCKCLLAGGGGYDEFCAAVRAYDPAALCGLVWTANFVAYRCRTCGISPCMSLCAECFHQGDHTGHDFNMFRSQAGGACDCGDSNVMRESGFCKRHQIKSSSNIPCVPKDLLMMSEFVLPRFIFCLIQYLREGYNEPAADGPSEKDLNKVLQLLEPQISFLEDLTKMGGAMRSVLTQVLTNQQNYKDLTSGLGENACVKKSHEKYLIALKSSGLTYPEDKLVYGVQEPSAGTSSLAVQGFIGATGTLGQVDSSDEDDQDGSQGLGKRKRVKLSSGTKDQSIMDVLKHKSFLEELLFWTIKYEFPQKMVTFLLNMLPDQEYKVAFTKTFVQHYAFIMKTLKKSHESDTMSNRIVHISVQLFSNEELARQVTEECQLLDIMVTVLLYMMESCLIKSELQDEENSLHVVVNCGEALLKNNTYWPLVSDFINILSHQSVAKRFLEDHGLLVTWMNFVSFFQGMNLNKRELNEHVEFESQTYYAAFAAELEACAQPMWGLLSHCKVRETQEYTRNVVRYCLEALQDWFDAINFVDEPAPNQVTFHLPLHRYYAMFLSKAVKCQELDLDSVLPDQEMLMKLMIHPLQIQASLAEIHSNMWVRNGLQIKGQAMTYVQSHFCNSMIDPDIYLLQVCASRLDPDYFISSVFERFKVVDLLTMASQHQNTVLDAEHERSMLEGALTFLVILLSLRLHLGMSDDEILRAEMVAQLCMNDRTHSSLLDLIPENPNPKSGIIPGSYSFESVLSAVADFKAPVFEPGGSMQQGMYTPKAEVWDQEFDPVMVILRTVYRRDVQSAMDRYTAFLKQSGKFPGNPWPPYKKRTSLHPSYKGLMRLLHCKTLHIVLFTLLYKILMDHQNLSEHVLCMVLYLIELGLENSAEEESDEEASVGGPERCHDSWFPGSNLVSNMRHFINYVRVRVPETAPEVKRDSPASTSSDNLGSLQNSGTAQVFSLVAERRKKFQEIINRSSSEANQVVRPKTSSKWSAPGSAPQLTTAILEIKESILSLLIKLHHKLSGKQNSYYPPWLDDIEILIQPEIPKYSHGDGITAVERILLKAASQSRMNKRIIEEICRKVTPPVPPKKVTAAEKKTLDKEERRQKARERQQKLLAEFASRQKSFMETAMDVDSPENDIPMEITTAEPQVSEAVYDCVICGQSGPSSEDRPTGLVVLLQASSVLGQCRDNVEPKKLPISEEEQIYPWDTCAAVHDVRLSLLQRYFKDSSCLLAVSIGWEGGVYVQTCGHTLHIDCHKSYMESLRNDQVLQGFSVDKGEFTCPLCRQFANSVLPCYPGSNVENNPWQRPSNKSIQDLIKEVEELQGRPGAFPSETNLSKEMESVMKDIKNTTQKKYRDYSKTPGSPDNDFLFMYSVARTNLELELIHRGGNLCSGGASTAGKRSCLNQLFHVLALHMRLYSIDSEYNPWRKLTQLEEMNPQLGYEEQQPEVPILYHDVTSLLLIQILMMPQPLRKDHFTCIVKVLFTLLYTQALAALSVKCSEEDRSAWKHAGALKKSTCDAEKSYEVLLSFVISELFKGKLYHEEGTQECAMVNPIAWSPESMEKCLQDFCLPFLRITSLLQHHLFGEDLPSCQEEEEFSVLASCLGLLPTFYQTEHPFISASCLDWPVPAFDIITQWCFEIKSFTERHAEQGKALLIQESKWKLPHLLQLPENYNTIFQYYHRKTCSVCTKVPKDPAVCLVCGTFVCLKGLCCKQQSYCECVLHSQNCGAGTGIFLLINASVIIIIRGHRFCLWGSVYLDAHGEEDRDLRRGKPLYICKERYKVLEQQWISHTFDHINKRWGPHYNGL
inactive: nilotinib 0.003 | [1] -0.033 | dasatinib -0.026 | [2] -0.005 | [3] 0.014 | quisinostat -0.069 | tipifarnib -0.009 | [4] 0.036 | [5] -0.032 | [6] -0.039 | [7] -0.011 | silmitasertib 0.023 | [8] -0.005 | entospletinib -0.003
active: vorinostat -0.43

TMEM164 (UniProt Q5U3C3)
inactive: nilotinib 0.06 | [1] -0.009 | dasatinib -0.087 | [2] 0.162 | [3] -0.041 | quisinostat -0.404 | tipifarnib -0.055 | [4] 0.1 | [5] 0.083 | [6] -0.036 | [7] 0.098 | vorinostat 0.463 | silmitasertib -0.079 | [8] 0.274 | entospletinib 0.059

TMPO (UniProt P42167)
inactive: nilotinib -0.033 | [1] -0.003 | dasatinib 0.008 | [2] -0.042 | [3] -0.016 | quisinostat 0.061 | tipifarnib -0.034 | [4] 0.009 | [5] -0.011 | [6] 0.007 | [7] 0.021 | vorinostat 0.104 | silmitasertib 0.012 | [8] -0.032 | entospletinib -0.031

TOE1 (UniProt Q96GM8)
inactive: nilotinib -0.039 | [1] -0.012 | dasatinib 0.016 | [2] 0.04 | [3] 0.015 | quisinostat -0.036 | tipifarnib 0.006 | [4] 0.023 | [5] -0.013 | [6] -0.01 | [7] -0.003 | silmitasertib 0.041 | [8] 0.002 | entospletinib 0.043
active: vorinostat -0.359

UBE4A isoform 2 (UniProt Q14139)
active: vorinostat -0.257
inactive: nilotinib 0.023 | [1] -0.009 | dasatinib -0.075 | [2] -0.022 | [3] 0.026 | quisinostat -0.018 | tipifarnib -0.003 | [4] 0.054 | [5] 0.002 | [6] 0.017 | [7] 0.007 | silmitasertib 0.019 | [8] 0.029 | entospletinib 0.026

TRIP13 (UniProt Q15645)
UniProt Q15645, sequence (Q15645 whole entry, looked up): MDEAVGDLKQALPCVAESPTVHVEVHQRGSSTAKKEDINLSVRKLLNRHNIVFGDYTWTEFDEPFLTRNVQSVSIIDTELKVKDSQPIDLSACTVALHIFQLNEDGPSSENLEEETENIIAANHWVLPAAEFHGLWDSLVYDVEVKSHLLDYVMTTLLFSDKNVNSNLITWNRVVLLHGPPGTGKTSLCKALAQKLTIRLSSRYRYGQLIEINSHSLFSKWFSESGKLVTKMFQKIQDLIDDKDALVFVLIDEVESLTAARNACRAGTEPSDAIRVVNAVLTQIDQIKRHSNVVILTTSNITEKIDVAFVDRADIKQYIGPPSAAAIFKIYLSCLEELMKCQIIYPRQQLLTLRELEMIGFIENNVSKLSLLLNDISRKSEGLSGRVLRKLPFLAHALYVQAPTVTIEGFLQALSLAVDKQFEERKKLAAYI
active: vorinostat -0.472
inactive: nilotinib -0.002 | [1] -0.031 | dasatinib 0.003 | [2] 0.049 | [3] 0.046 | quisinostat -0.065 | tipifarnib 0.007 | [4] 0.026 | [5] 0.002 | [6] -0.031 | [7] 0.002 | silmitasertib 0.061 | [8] -0.002 | entospletinib 0.022

TGFBRAP1 (UniProt Q8WUH2)
active: vorinostat -0.433
inactive: nilotinib 0.005 | [1] -0.043 | dasatinib -0.048 | [2] -0.015 | [3] 0.06 | quisinostat -0.076 | tipifarnib 0.004 | [4] 0.029 | [5] 0.009 | [6] 0.04 | [7] -0.039 | silmitasertib 0.051 | [8] -0.018 | entospletinib 0.024

UBA1 (UniProt P22314)
inactive: nilotinib -0.004 | [1] 0.014 | dasatinib -0.026 | [2] 0.002 | [3] 0.028 | quisinostat -0.019 | tipifarnib -0.01 | [4] 0.019 | [5] 0.008 | [6] -0.011 | [7] 0.018 | silmitasertib 0.01 | [8] -0.003 | entospletinib 0.02
active: vorinostat -0.371

TUBA3C (UniProt P0DPH7)
active: vorinostat -0.913
inactive: nilotinib -0.009 | [1] -0.029 | dasatinib -0.018 | [2] -0.001 | [3] -0.05 | quisinostat -0.098 | tipifarnib -0.025 | [4] 0.05 | [5] 0.022 | [6] 0.005 | [7] 0 | silmitasertib 0.017 | [8] -0.008 | entospletinib -0.007

TK1 (UniProt P04183)
UniProt P04183, sequence (P04183 whole entry, looked up): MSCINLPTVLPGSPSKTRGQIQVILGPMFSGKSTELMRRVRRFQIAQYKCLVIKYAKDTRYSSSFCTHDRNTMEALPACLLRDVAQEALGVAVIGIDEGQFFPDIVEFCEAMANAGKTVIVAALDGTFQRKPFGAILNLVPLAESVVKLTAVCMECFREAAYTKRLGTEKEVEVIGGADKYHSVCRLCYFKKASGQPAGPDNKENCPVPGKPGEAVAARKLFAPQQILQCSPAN
inactive: nilotinib -0.009 | [1] 0.002 | dasatinib 0.004 | [2] 0.003 | [3] -0.009 | quisinostat -0.03 | tipifarnib 0.015 | [4] -0.005 | [5] -0.043 | [6] -0.003 | [7] 0.04 | vorinostat -0.028 | silmitasertib -0.001 | [8] 0.014 | entospletinib 0.035

TXNRD2 (UniProt Q9NNW7)
inactive: nilotinib 0.063 | [1] 0.008 | dasatinib 0.039 | [2] 0.071 | [3] 0.015 | quisinostat -0.017 | tipifarnib -0.005 | [4] -0.023 | [5] -0.006 | [6] -0.05 | [7] -0.016 | vorinostat 0.125 | silmitasertib -0.025 | [8] 0.029 | entospletinib 0.023

TRIP12 isoform 2 (UniProt Q14669)
active: vorinostat -0.266
inactive: nilotinib -0.019 | [1] 0.011 | dasatinib 0.003 | [2] 0.001 | [3] 0.039 | quisinostat -0.065 | tipifarnib -0.017 | [4] 0.057 | [5] 0.016 | [6] 0.003 | [7] -0.057 | silmitasertib 0.03 | [8] 0.005 | entospletinib -0.002

TMOD1 (UniProt P28289)
active: vorinostat -0.312
inactive: nilotinib -0.029 | [1] -0.032 | dasatinib 0.011 | [2] -0.02 | [3] 0.014 | quisinostat -0.007 | tipifarnib -0.013 | [4] 0.031 | [5] 0.008 | [6] -0.015 | [7] 0.005 | silmitasertib 0.02 | [8] -0.005 | entospletinib 0.01

TUT4 (UniProt Q5TAX3)
UniProt Q5TAX3, sequence (Q5TAX3 whole entry, looked up): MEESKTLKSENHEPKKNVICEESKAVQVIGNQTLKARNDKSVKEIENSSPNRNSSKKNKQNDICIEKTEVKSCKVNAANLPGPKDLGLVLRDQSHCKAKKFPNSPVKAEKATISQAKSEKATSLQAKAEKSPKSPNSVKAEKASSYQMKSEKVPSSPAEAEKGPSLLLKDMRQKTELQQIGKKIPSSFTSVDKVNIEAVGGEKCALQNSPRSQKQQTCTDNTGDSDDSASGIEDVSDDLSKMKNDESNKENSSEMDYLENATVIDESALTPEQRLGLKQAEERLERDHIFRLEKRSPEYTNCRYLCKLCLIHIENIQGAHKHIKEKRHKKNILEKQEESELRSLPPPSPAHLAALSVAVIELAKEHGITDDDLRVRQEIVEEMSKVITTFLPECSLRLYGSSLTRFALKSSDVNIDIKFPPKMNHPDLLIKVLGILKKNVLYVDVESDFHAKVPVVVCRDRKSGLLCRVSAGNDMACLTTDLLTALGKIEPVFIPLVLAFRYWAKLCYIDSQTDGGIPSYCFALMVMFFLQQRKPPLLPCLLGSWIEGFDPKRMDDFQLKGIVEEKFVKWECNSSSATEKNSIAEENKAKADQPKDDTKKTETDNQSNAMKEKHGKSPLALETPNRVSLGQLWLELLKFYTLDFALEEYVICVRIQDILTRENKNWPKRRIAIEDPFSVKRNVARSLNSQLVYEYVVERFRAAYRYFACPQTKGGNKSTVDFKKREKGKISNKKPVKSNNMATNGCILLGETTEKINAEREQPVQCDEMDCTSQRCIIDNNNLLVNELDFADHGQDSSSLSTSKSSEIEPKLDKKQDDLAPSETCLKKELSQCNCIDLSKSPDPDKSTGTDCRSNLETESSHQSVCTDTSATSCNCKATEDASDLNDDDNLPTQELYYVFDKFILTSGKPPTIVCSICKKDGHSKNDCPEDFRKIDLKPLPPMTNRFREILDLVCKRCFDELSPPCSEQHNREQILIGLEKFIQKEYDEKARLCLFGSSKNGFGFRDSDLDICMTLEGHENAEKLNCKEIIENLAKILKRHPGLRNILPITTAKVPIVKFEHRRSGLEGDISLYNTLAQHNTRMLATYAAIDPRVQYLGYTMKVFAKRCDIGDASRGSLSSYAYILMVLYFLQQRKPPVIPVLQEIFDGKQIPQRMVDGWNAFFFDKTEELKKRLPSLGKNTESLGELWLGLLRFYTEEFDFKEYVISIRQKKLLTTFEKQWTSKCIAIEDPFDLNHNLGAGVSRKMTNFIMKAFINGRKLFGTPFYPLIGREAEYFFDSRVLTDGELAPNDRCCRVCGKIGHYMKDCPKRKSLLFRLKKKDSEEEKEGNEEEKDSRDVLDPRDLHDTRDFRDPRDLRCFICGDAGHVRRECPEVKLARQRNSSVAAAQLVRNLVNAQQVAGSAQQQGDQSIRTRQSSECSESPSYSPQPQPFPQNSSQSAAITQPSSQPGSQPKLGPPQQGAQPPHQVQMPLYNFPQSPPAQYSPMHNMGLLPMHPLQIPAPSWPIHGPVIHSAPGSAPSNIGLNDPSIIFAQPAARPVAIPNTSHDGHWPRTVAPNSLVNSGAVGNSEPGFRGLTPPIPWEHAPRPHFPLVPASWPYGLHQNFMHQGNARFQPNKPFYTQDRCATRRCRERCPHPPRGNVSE
inactive: nilotinib -0.06 | [1] 0.02 | dasatinib -0.097 | [2] 0.001 | [3] -0.001 | quisinostat -0.054 | tipifarnib -0.045 | [4] 0.055 | [5] 0.048 | [6] -0.002 | [7] 0.072 | silmitasertib 0.018 | [8] -0.048 | entospletinib -0.029
active: vorinostat -0.398
